The source of these data is PubChem BioAssay.

Activity calls are given as the source filed them. Unless noted, how the calls were made is not given here.

Assay [1] is described as follows: anti-His antibody binders, primary screen, artefact control for SMM control protein annotation, biochemical, small-molecule microarray, 635 nm fluorescence (AID 1128).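 Further: score merges feature fluorescence with signal-to-noise for each printed compound spot.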 The note with it: anti-His Alexa647 antibody binding, higher = more signal.
Assay [2] concerns Human papillomavirus type 1a E7 protein (residues 1-88). Description: HPV1a E7 small-molecule binders, primary screen, biochemical, small-molecule microarray, residues 1-88, 635 nm (AID 1129). The following applies: small-molecule microarray binding, fluorescence 635 nm; higher = more signal.
For assay [3], the target named is Focal adhesion kinase 1 (Homo sapiens) (UniProt Q05397). Description: small-molecule microarray binders of FAK, primary screen, biochemical, 635/667 nm fluorescence, BSA, DTT (AID 1130).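 Further: composite of spot emission at 667 nm and signal to noise over triplicate slides.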 The note with it: PTK2 binding, 635 nm fluorescence, higher = more signal.
For assay [4], the system named is Fibrinogen (Alexa647-labelled). Description: fibrinogen binders on compound microarrays, profiling panel, artefact control for SMM control-protein annotation, biochemical, small-molecule microarray, 635/667 nm fluorescence (AID 1131).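 Further: z-score merges 667 nm fluorescence with per-spot signal-to-noise over triplicate slides.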 The note with it: fibrinogen-A647 binding fluorescence, higher = more signal.
Assay [5] concerns the target Follistatin (Homo sapiens) (UniProt P19883). Description: follistatin binders on small-molecule microarrays, primary screen, biochemical, small-molecule microarray, 635/667 nm fluorescence (AID 1132). The note with it: FST binding, 635 nm fluorescence, higher = more signal.
In assay [6] the target is Fibroblast growth factor 2 (Homo sapiens) (UniProt P09038). Description: FGF2 binders on small-molecule microarrays, primary screen, biochemical, small-molecule microarray, 635/667 nm fluorescence (AID 1133). The note with it: small-molecule microarray binding, FGF2, fluorescence 635/667; higher = more signal.
Assay [7] can be described thus: mitochondrial membrane potential change in A549 cells, profiling panel, cell-based, JC-1 fluorescence, basal, 24 h, 100 nL (AID 1138).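 Further: A549 lung adenocarcinoma cells under basal conditions with no added stimulus; test concentration not given here.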 The note with it: higher = more signal.
Assay [8] relates to Lefty1. The assay can be described thus: Lefty1 binders on small-molecule microarrays, primary screen, biochemical, small-molecule microarray, 635/667 nm fluorescence (AID 1139). The following applies: small-molecule microarray binding, fluorescence 635/667; higher = more signal.
The test system of assay [9] is wheat germ agglutinin (Triticum aestivum), Alexa647-labelled. The assay can be described thus: wheat germ agglutinin binders on compound microarrays, profiling panel, artefact control for SMM control-protein annotation, biochemical, small-molecule microarray, 635/667 nm fluorescence (AID 1140).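 Further: score merges 667 nm feature emission with signal to noise over triplicate slides.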 The following applies: WGA-A647 binding, 635 nm fluorescence, higher = more signal.

In assay [10] the target is Luciferin 4-monooxygenase (Photinus pyralis) (UniProt P08659). Description: firefly luciferase enzyme inhibitors, primary screen, biochemical, luminescence, purified enzyme, 2006 set (AID 1141).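 Further: cell-free assay with purified firefly luciferase at 100 ng per well in PBS; test concentration not given here.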 The note with it: SteadyGlo luminescence, 30 min, higher = more signal, called active from +8 up or from −8 down.
In assay [11] the test system is Wnt5a (protein binding on small-molecule microarray). The assay can be described thus: Wnt5a binders on small-molecule microarray, primary screen, biophysical, 635/667 nm fluorescence (AID 1142).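 Further: fluorescence read at 667 nm with signal to noise per printed feature.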 The note with it: 635 nm fluorescence, higher = more signal.
Assay [12] is described as follows: cell viability in Huh7 cells, primary screen, cytotoxicity control for HCV replication inhibitor project, CellTiter-Glo luminescence, basal, 48 h (AID 1143).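 Further: Huh7 hepatoma cells carrying a hepatitis C replication reporter with no stimulus; test concentration not given here.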 The note with it: Huh7 HCV replicon, higher = more signal, called active from +8 up or from −8 down.
A short description of assay [13]: P. aeruginosa biofilm formation inhibitors, primary screen, PAO1 strain, BacTiter-Glo luminescence, LB-PBS (AID 1144). The following applies: 12 h, higher = more signal.
The nature of assay [14]: CREB reporter modulators without forskolin, primary screen, cell-based, PC12, CRE-LacZ reporter, unstimulated (AID 1145). The following applies: no forskolin, luminescence, 4.5 h, higher = more signal, called active from +8 up or from −8 down.
Assay [15] can be described thus: CREB reporter modulators under forskolin, primary screen, cell-based, PC12, CRE-LacZ reporter, forskolin-stimulated (AID 1146).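 Further: PC12 cells with 6xCRE LacZ reporter stimulated by forskolin 10 µM; beta-galactosidase reporter signal reflecting CREB driven transcription.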 The following applies: luminescence, 4.5 h, higher = more signal, called active from +8 up or from −8 down.
The target of assay [16] is Streptavidin (Streptomyces avidinii) (UniProt P22629). Description: streptavidin binders on small-molecule microarray, primary screen, artefact control for SMM compound annotation, biophysical, 635/667 nm fluorescence (AID 1147).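 Further: signal reflects streptavidin binding to arrayed compounds as a control protein.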 The note with it: streptavidin binding, higher = more signal.
Assay [17] is described as follows: small-molecule binders of probe aInhba, primary screen, biochemical, small-molecule microarray, 635/667 nm fluorescence (AID 1148).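 Further: score merges 667nm spot fluorescence with signal-to-noise for antibody binding to printed compounds.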 The following applies: higher = more signal.
Assay [18] deals with Torsin-1A (Homo sapiens) (UniProt O14656). The assay can be described thus: torsin A binders from cell lysate, primary screen, small-molecule microarray, wild-type, 635/667 nm (AID 1149). The following applies: COS7 hTOR1A-WT lysate, 635 nm fluorescence, higher = more signal.
Assay [19] shares this target. Description: small-molecule binders of mutant TOR1A in lysate, primary screen, cell lysate, small-molecule microarray, COS7 lysate, 635/667 nm fluorescence (AID 1150).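 Further: score pools 667 nm emission and signal to noise measuring lysate protein binding.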 The note with it: COS7 hTOR1A mutant lysate, 635 nm fluorescence, higher = more signal.
Assay [20] relates to Sonic hedgehog protein (Shh). The assay can be described thus: small-molecule binders of Shh protein, primary screen, biochemical, small-molecule microarray, 635/667 nm fluorescence (AID 1151).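 Further: Shh protein binding to compounds spotted on small-molecule microarray slides; score combines spot fluorescence intensity with signal-to-noise across triplicate slides.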 The note with it: small-molecule microarray binding, 635 nm fluorescence; higher = more signal.

Streptavidin (Streptomyces avidinii), sequence (P22629 whole entry, looked up): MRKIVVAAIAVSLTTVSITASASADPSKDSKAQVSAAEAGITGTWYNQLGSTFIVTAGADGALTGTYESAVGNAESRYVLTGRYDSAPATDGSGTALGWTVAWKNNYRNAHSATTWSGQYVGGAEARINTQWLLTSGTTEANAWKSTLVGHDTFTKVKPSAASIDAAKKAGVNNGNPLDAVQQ
Torsin-1A (Homo sapiens), sequence (O14656 whole entry, looked up): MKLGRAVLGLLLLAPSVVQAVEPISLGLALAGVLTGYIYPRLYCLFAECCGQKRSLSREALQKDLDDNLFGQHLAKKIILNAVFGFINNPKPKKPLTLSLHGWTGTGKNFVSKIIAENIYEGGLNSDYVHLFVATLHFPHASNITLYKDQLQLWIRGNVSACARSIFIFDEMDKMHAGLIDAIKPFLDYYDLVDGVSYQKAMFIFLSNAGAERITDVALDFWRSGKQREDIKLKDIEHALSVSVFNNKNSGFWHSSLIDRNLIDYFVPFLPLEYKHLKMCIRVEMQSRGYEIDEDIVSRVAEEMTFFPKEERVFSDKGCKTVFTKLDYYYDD
Follistatin (Homo sapiens), sequence (P19883 whole entry, looked up): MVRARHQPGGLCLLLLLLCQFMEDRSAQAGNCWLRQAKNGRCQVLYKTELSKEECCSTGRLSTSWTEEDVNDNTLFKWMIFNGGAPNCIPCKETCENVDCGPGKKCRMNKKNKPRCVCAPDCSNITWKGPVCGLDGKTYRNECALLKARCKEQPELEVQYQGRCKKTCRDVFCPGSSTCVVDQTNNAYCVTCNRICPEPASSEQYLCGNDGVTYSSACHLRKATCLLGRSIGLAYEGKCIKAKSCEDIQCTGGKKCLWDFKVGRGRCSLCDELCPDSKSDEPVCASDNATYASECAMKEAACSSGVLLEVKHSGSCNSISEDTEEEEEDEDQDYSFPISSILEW
Fibroblast growth factor 2 (Homo sapiens), sequence (P09038 whole entry, looked up): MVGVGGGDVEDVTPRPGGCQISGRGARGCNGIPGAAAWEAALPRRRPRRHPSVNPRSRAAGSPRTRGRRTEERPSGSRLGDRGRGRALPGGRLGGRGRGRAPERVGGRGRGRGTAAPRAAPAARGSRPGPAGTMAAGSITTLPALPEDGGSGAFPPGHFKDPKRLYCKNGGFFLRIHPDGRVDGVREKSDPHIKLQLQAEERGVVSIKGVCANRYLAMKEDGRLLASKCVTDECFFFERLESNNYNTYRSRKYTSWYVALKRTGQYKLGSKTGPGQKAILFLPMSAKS
Focal adhesion kinase 1 (Homo sapiens), sequence (Q05397 whole entry, looked up): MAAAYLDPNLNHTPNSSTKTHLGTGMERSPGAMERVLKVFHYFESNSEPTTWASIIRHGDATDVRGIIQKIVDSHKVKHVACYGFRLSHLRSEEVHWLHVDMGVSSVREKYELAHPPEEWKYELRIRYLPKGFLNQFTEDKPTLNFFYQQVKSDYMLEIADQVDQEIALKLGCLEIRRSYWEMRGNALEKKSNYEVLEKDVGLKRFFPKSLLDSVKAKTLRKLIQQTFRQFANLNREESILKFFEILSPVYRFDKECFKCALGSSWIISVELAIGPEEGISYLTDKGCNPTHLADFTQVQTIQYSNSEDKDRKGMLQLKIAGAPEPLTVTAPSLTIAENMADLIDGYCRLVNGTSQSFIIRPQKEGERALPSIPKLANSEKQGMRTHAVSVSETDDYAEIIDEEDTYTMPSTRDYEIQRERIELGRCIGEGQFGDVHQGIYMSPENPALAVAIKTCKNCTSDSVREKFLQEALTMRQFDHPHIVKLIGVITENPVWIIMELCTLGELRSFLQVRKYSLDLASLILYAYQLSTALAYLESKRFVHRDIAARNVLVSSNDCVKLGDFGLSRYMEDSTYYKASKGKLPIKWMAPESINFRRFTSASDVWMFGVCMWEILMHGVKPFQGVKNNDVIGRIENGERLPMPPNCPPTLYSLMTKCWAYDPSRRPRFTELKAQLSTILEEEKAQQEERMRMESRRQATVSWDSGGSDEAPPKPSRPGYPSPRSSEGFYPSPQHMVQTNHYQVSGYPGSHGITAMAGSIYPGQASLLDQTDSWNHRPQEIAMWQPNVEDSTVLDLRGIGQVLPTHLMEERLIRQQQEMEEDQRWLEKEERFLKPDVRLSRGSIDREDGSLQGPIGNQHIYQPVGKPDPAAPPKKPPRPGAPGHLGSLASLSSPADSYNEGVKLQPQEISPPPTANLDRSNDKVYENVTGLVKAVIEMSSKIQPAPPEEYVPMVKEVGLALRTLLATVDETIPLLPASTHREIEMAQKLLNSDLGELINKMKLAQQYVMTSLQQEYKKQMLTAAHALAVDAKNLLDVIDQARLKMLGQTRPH
Luciferin 4-monooxygenase (Photinus pyralis), sequence (P08659 whole entry, looked up): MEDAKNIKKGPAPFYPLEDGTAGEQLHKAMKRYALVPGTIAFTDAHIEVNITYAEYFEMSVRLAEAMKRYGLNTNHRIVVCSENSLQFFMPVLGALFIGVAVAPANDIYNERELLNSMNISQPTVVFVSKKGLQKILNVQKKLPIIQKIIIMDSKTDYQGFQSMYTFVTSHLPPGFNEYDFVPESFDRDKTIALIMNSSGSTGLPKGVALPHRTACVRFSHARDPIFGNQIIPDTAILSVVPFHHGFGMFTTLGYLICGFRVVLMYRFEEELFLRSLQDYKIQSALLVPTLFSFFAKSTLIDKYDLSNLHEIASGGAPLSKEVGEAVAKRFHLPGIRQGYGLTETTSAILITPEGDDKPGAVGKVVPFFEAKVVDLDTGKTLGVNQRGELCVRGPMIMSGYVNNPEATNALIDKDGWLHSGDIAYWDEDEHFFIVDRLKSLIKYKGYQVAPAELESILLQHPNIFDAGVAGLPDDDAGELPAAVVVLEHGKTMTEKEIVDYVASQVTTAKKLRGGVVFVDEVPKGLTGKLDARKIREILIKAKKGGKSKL

For the molecule `O=C1C2C=CC(C(O)C=Cc3ccc([N+](=O)[O-])cc3)N(Nc3ccccc3F)C2C(=O)N1c1ccccc1` (stereo not given), the composite z-score is 1.41 in assay [1]; 1.23 in assay [2]; 0.545 in assay [3]; 0.995 in [4]; 1.11 in assay [5]; 0.211 in [6]. The composite z-score came out at 0.522 in assay [8]; 1 in assay [9]; 0.265 in [11]; 1.77 in assay [16]; 0.095 in assay [17]; 0.422 in assay [18]. In addition, the composite z-score in [19] is 0.31; in [20], -0.0025. For the same molecule, the z-score in assay [7] was -0.607; in [10], -0.252 (inactive); in assay [12], -0.071 (inactive); in assay [13] it was 0.0113 (inactive); in assay [14], -0.424 (inactive); in assay [15] it was -0.156 (inactive).
As to `[N-]=[N+]=Nc1ccccc1C[C@@]1(C(=O)N2CCCCC2)N=C(c2ccc(OCCCO)cc2)O[C@@H]1c1ccccc1N=[N+]=[N-]`, the composite z-score in [1] is 2.17; in assay [2], 1.19; in assay [3], 0.362; in [4], 0.98; in [5], 1.29; in assay [6] it was 0.592. The composite z-score in [8] is -0.271; in assay [9], 1.3; in assay [11], 0.648; in assay [16], 1.33; in assay [17], 0.404; in assay [18] it was 0.46. The values for the composite z-score in assay [19] and in [20] were 0.585 and 0.248, respectively. For the same molecule, the z-score in assay [7] was -1.21; in assay [10], -2.39 (inactive); in assay [12], -5.13 (inactive); in assay [13], 0.989 (inactive); in assay [14], 0.801 (inactive); in assay [15] it was -0.929 (inactive).
For `COC(=O)c1c(CC[C@@H](CO)NC(=O)N[C@@H](Cc2ccccc2)Cn2cc(-c3ccccn3)nn2)oc(C(=O)N2CCOCC2)c1C(=O)OC`, the composite z-score in [1] was -0.241; in [2] it was -0.341; in [3], 0.384; in [4], -0.405; in assay [5], 0.57; in assay [6] it was -0.129. The composite z-score in assay [8] is 0.795; in assay [9], 0; in assay [11], -0.216; in assay [16], -0.0372; in assay [17], 0.0184; in assay [18], -0.481. In addition, the composite z-score was found to be 0.182 in assay [19] and 1.72 in assay [20]. The z-score in [7] is -0.187; in [10], 1.1 (inactive); in [12], -0.625 (inactive); in [13] it was -0.301 (inactive); in assay [14], 0.498 (inactive); in assay [15] it was -0.248 (inactive).
Regarding `CC1CC/C=C\[C@H]2OC34C=CCN(c5ccc6ccccc6c5)C(=O)[C@H]3N(CCO)C(=O)[C@@H]4C2C(=O)O1` (stereo not given in full), the composite z-score in [1] is -0.9; in [2], -0.898; in assay [3] it was -0.645; in assay [4] it was -0.0601; in [5] it was -0.839; in assay [6], -0.467. For the same molecule, the composite z-score is -0.708 in [8]; 1.03 in assay [9]; 0.451 in assay [11]; -0.818 in assay [16]; 0.0301 in [17]; -1.34 in assay [18]. Further, the results for the composite z-score in assay [19] and in [20] were 0.652 and 0.0032, respectively. For the same molecule, the z-score in assay [7] is -0.245; in [10], 0.288 (inactive); in assay [12], -0.929 (inactive); in assay [13] it was 0.282 (inactive); in assay [14] it was -0.35 (inactive); in assay [15], 0.289 (inactive).
Take `CN1CCC(CCCO)=CC1c1cccs1` (stereo not given): the composite z-score in [1] is -0.321; in [2], -0.902; in assay [3], -0.698; in assay [4], 0.0141; in [5] it was -0.0163; in [6] it was 0.184. For the same molecule, the composite z-score is 0.118 in assay [8]; -0.485 in assay [9]; -0.142 in assay [11]; -0.131 in assay [16]; -0.128 in [17]; -0.214 in [18]. Moreover, the composite z-score in [19] is -0.122; in assay [20], 0.834. Further, the z-score is 0.391 in assay [7]; 0.0421 (inactive) in assay [10]; 0.504 (inactive) in [12]; 0.519 (inactive) in [13]; -0.145 (inactive) in assay [14]; 1.84 (inactive) in assay [15].
